Screens (PubChem)
CYP2C19 activ: activators of human cytochrome P450 2C19; AID 1025; 96,000 tested, under 10 active; activation factor at 5 µM; recombinant CYP2C19, luciferin-H EGE luminescence; stronger effect = higher value; 0 = fully inhibited enzyme, 1 = untreated enzyme;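 active = activation factor of at least 2 at 5 µM in the primary screen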;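 also: 0 = wells with 2.5 mM tranylcypromine and 1 = vehicle-only wells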
CYP2C19 inhib: blocks human cytochrome P450 2C19. actives 21% (n = 96,000). AID 778. inhibition, % at 5 µM. CYP2C19 Supersomes, luciferin-H EGE luminescence, 30 min. P33261;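 active = CYP2C19 inhibition above a set limit at 5 µM in the primary screen, cut at about 50% in these data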;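 also: plate controls were negative control wells for no effect and 2.5 mM tranylcypromine positive control for full effect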
PostGolgi ctrl: inhibits growth of the yeast control strain. efflux-deficient yeast background strain, growth absorbance A615, 16 h. inhibition, % at 10 µM. actives 5% (n = 98,000). AID 738
CYP2C9 act: CYP2C9 (human) activation | P11712 | recombinant CYP2C9, luciferin-H conversion, luminescence; stronger effect = higher value; factor 1 = untreated enzyme, 0 = blocked | activation factor at 5 µM | actives 1.4% (n = 96,000) | AID 1024;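 active = activation factor of 2 or more for CYP2C9 at a 5 µM dose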;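 also: 0 = sulfaphenazole-blocked wells and 1 = vehicle-only wells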
Target sequence (P11712 whole entry, looked up): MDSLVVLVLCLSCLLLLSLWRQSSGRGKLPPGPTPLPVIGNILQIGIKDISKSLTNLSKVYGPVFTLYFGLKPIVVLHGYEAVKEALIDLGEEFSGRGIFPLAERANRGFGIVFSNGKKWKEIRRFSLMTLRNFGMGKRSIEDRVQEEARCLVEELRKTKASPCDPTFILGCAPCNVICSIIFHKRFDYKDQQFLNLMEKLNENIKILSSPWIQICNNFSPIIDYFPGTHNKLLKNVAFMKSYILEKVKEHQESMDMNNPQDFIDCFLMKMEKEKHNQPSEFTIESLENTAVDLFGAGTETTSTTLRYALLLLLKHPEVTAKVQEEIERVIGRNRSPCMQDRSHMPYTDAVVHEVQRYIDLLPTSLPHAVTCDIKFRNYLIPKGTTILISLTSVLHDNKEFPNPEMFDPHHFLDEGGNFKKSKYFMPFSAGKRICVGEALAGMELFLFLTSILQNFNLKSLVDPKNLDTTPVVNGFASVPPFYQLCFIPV
PostGolgi yeast: growth inhibition of a yeast mutant, post-Golgi transport screen; post-Golgi transport phenotypic cell assay; actives 0.9% (n = 98,000); inhibition, % at 10 µM; AID 739;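 also: yeast cells grown in 1536-well plates; yeast grown about 18 h at 30C before absorbance read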
CYP2C9 inhib: human CYP2C9 inhibition; CYP2C9 Supersomes, luciferin-H conversion, luminescence; inhibition, % at 5 µM; actives 20% (n = 96,000); AID 777;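 active = blocking of liver enzyme CYP2C9 beyond about 50% at 5 µM, limit read from the data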
* hit, by the source's call; . = no result given. Only some compounds are listed: those with a hit (about 32% of all), similar ones and a draw of the others. Rule as the data show it, unless noted: active = inhibition above about 30%; inactive = the rest.

SMILES	CYP2C19 activ	CYP2C19 inhib	PostGolgi ctrl	CYP2C9 act	PostGolgi yeast	CYP2C9 inhib
CCc1ccc2[nH]c(=O)c(C(c3nnnn3Cc3ccccc3)N3CCOCC3)cc2c1 (configuration not stated)	1	1.0	5.5	0.5	10.7	45.3
CN1CC(=O)N/C1=N\C(=O)Nc1ccc2c(c1)N(C)C(=O)CS2	0.9	6.0	-1.5	0.7	0.4	32.7
COCC(=O)N(Cc1nc2ccccc2c(=O)[nH]1)Cc1cccs1	0.6	42.0	8.5	0.5	-4.2	52.2*
Cn1nc(C(F)(F)F)c(C(=O)Nc2ccc(F)cc2F)c1Sc1ccc(C(F)(F)F)cc1	0.3	69.0*	-4.7	0.7	-9.7	34.0
CC(C)CN1C(=O)NC(NC(=O)c2cccnc2)(C(F)(F)F)C1=O (configuration not stated)	0.9	8.7	0.0	1	-1.4	1.1
COc1ccc(Br)cc1C1NC(=O)c2c(sc3c2CCN(C)C3)N1 (configuration not stated)	0.7	28.0	.	1.1	.	-5.4
O=C(O)c1ccc(CSCc2ccco2)cc1	0.8	15.1	1.7	1	2.6	-4.0
C=CCN1N=C(c2ccc(Cl)s2)CSC1=O	0.3	72.5*	12.7	0.6	0.8	38.8
CCN(CC)S(=O)(=O)c1ccc(F)cc1	.	.	-0.8	.	-0.2	.
O=C(CSc1nnc(CNC(=O)c2cccs2)o1)NC1CCCC1	.	.	2.2	.	-2.1	.
Cc1ccc(S(=O)(=O)/C(C#N)=C/c2c(N3CC(C)OC(C)C3)nc3ccccn3c2=O)cc1 (configuration not stated)	0.8	20.0	4.6	0.4	5.5	56.7*
O=C(N/N=C/c1c[nH]c2ccccc12)c1ccn(Cc2ccc(Cl)cc2Cl)n1	0.4	56.8*	9.8	0.3	5.6	69.6*
COc1cccc(NC(=O)COc2ccccc2C(N)=O)c1	0.6	38.3	6.3	0.8	12.3	20.0
Cc1ccc(-n2nc(C(=O)N3CCOCC3)cc2-c2ccc(Cl)cc2)cc1	0.8	21.8	41.5*	0.3	13.6	70.7*
COc1ccc(S(=O)(=O)N2CCCN(CC(=O)Nc3cc(NC(C)=O)ccc3OC)CC2)cc1	0.8	17.4	7.1	0.6	-0.5	37.0
COc1ccc(N(CC(=O)Nc2cccc(SC)c2)S(C)(=O)=O)cc1	0.1	94.1*	7.2	0.1	-0.2	88.7*
Cc1ccc(NC(=O)CS(=O)Cc2nc(-c3ccc(C)cc3)oc2C)cc1 (configuration not stated)	0.6	36.3	11.7	0.4	-2.4	60.2*
CCOC(=O)c1c(NC(=S)NC(=O)c2ccc(Cn3cc(Cl)cn3)o2)sc2c1CCC(C)C2 (configuration not stated)	1.1	-8.6	1.7	0.7	-4.5	31.7
CCOc1ccc(NC(=O)C2CC(=O)N(CC)C(=Nc3ccc4c(c3)OCO4)S2)cc1 (configuration not stated)	1.1	-11.9	6.1	0.8	-4.8	20.0
CCCCNc1nc2ccccc2n1CC(=O)N1CCc2ccccc2C1	0.4	58.4*	-4.1	0.6	-0.8	37.3
O=C(Oc1ccc(Cl)c2ccccc12)N1CCCCC1	0.9	14.9	16.2	0.6	4.2	42.4
N#Cc1ccccc1Sc1ccccc1C(=O)Nc1ccccc1	0.5	51.7*	17.4	0.5	6.4	49.5
C(=N\n1cnnc1)/c1ccccc1OCCOc1ccccc1	0.2	78.2*	10.5	0.7	-2.2	28.8
Clc1ccc(-c2nn3c(-c4cccc(Cl)c4)nnc3s2)cc1	0.4	60.5*	.	0.8	.	23.8
CC(C)CCOc1ccc(C(=O)CCNC(C)C(=O)O)cc1 (configuration not stated)	0.9	5.8	12.0	0.9	1.8	9.0
SMILES	CYP2C19 activ	CYP2C19 inhib	PostGolgi ctrl	CYP2C9 act	PostGolgi yeast	CYP2C9 inhib
Cc1ccc(Nc2ccc(C(=O)N3CCCC3)cn2)c(C)c1	0.6	44.8	14.9	1.3	-11.0	-31.9
CCN(CC)S(=O)(=O)c1cccc(S(=O)(=O)N2CCCCC2)c1	0.5	45.9	-0.2	0.5	9.8	53.3*
O=C(NCCOC(=O)c1ccc(Cl)c(S(=O)(=O)N2CCCCC2)c1)c1ccncc1	0.1	88.9*	0.6	0.1	-0.9	90.6*
CCN1CCN(S(=O)(=O)c2ccc(Cl)c(C(=O)Nc3nnc(CC(C)C)s3)c2)CC1	0.9	5.5	21.4	0.8	-2.3	21.7
COc1ccc2ccccc2c1C1CC(=O)N2CN(Cc3ccco3)CSC2=C1C#N (configuration not stated)	0.4	55.2*	15.7	0.1	10.8	86.5*
CCOC(=O)C1CCN(C(=O)c2cn(C)c(=O)c3cc(OC)c(OC)cc23)CC1	.	.	11.4	.	6.2	.
CCOCCn1c(SCc2c(F)cccc2Cl)nc2c1c(=O)[nH]c(=O)n2C	0.8	21.9	3.1	0.9	3.2	6.2
CCn1cc(-c2nnnn2-c2ccc(Cl)cc2)c(=O)c2ccccc21	0.9	9.1	3.8	1.1	0.0	-14.6
Cc1ccc(C2C(C(=O)O)c3ccccc3C(=O)N2C)o1 (configuration not stated)	1	-3.4	12.0	0.9	20.4	9.0
CCOC(=O)C1=C(C)Nc2ccc(C)cc2S1	0.3	65.9*	-1.3	0.7	-2.8	30.9
Cc1cc(C)nc(SCNC(=O)c2ccc(Cl)cc2)n1	0.1	90.6*	13.2	1.6	-8.5	-63.2
COc1ccc(NC(=O)CC2SC(=Nc3ccccc3)NC2=O)c(OC)c1 (configuration not stated)	1.1	-8.1	19.8	0.6	-1.7	36.9
O=C1C2C3C=CC(C3)C2C(=O)N1Cc1cccnc1 (configuration not stated)	1.1	-6.1	7.2	1	2.8	2.6
O=C1c2cccnc2C(=O)N1c1ccccc1-c1ccccc1	0.4	55.7*	9.1	0.7	-2.7	27.6
CCCCN(Cc1cc2ccccc2[nH]c1=O)C(=O)c1ccccn1	1	-4.5	6.7	1.1	-0.6	-14.0
COc1cccc(NC(=O)Cn2c(-c3cncs3)nc3ccccc32)c1	0.2	76.1*	11.3	0.2	-5.7	82.9*
O=C(NCC(c1cccnc1)N1CCN(c2ccccc2F)CC1)c1cccc(Cl)c1 (configuration not stated)	0.1	91.0*	24.1	0.1	47.0*	94.7*
COc1ccc2cc(C(c3nnnn3C3CCCC3)N3CCc4ccccc4C3)c(=O)[nH]c2c1 (configuration not stated)	0.7	26.1	-7.3	0.5	3.2	48.0
N#Cc1ccc(C(c2nnnn2Cc2ccccc2)N2CCCC2)cc1 (configuration not stated)	0.6	39.0	3.6	1.1	13.1	-5.0
COc1cccc(/C=N/Nc2nc(Nc3ccccc3)nc(-n3nc(C)cc3C)n2)c1O	0.3	68.1*	58.0*	0.2	-0.2	78.8*
O=C1Nc2ccccc2S/C1=C/Nc1cccc(Cl)c1	1	-0.8	9.5	1	-1.7	4.7
Cc1ccccc1OCC(=O)Nc1ccc2c(c1)OCO2	0.3	66.3*	-3.0	0.7	-4.5	29.8
CC(C)CC(C(=O)NCc1ccccn1)N1C(=O)c2ccccc2C1=O (configuration not stated)	0.3	70.8*	-0.1	0.9	7.1	13.9
COc1ccccc1CO/N=C/NC(=O)c1c(OC)ccnc1Oc1ccc(F)cc1	0	97.1*	50.6*	0.2	-29.1	77.3*
